Source: PubChem BioAssay AID1347420 (Sanford-Burnham Center for Chemical Genomics, 2020)
In all, about 1,300 compounds went through this assay and about 980 (75%) were called active. Roughly 4% stayed inconclusive and do not appear here. The list shows a part of the results.

The molecules below were run against Sulfhydryl oxidase 1 (Homo sapiens) (UniProt O00391) (assay: inhibition of human sulfhydryl oxidase QSOX1 – biochemical, HyperBlu H2O2 luminescence, HTS, primary screen (AID 1347420; further: values above 100% were filed as inconclusive)). Details: recombinant QSOX1, HyperBlu H2O2 luminescence; at 12.5 µM; stronger effect = higher value; active = any value above zero.
Sequence of Sulfhydryl oxidase 1 (Homo sapiens) (O00391 whole entry, looked up): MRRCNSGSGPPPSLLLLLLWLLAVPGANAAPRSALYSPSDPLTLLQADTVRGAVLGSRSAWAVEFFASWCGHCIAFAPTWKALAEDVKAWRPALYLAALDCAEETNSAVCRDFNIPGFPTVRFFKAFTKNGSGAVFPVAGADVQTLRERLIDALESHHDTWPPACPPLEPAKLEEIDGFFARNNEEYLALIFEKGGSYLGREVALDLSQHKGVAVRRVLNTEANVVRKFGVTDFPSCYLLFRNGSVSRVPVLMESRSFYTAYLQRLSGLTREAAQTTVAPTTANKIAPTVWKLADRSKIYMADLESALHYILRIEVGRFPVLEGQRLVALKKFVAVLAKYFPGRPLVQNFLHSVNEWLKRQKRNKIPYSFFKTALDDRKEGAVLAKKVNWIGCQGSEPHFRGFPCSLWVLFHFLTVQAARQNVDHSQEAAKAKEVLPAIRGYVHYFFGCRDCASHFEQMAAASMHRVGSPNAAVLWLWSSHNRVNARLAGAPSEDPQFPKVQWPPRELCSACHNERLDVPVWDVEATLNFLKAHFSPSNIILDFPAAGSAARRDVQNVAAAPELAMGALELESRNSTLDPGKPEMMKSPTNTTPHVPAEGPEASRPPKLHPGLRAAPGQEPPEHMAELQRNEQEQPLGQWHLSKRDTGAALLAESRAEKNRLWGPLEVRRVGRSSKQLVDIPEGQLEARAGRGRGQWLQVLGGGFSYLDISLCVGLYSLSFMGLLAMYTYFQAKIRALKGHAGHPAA

Compound | inhibition
CN(C)CCC(c1ccc(Br)cc1)c1ccccn1 (configuration not stated) | -10.9% (inactive)
C=C[C@H]1CN2CC[C@@H]1C[C@@H]2[C@H](O)c1ccnc2ccc(OC)cc12 | 4.7% (active)
CC(C)ON([C@@H](C(=O)NO)C(C)C)S(=O)(=O)c1ccc(-c2ccccc2)cc1 | 8.1% (active)
NC(=O)c1cc[n+](CC2=C(C(=O)O)N3C(=O)[C@@H](NC(=O)[C@@H](c4ccccc4)S(=O)(=O)[O-])[C@H]3SC2)cc1 | 14.6% (active)
COc1ccccc1N1CCN(CCN(C(=O)c2ccc(F)cc2)c2ccccn2)CC1 | 27.6% (active)
CC(C)(C)c1ccc(S(=O)(=O)/C=C/C#N)cc1 | 3.4% (active)
CC(O)C(O)[C@H]1CNc2nc(N)[nH]c(=O)c2N1 (some centres not stated) | -1.8% (inactive)
CN1CCN(c2nc3cc(C(F)(F)F)ccc3n3cccc23)CC1 | 12.2% (active)
CC(C)[C@@H]1CC[C@@H](C)C[C@@H]1P(=O)(c1ccccc1)c1ccccc1 | -5.2% (inactive)
N[C@@H](CC(=O)O)C(=O)O | 20.6% (active)
CC(C)NCC(O)COc1ccc(COCCOC(C)C)cc1 (configuration not stated) | -12.7% (inactive)
Cc1c(OCC(F)(F)F)ccnc1CS(=O)c1nc2ccccc2[nH]1 (configuration not stated) | 2.3% (active)
Cn1cnc2c(NCc3ccccc3)nc(NCCO)nc21 | 12.8% (active)
CC(C)OC(=O)C(C)(C)Oc1ccc(C(=O)c2ccc(Cl)cc2)cc1 | 1.9% (active)
Cc1nc2sccn2c(=O)c1CCN1CCC(=C(c2ccc(F)cc2)c2ccc(F)cc2)CC1 | 7.1% (active)
CC(=O)N[C@@H](CS)C(=O)O | 43.1% (active)
N[C@@H](COP(=O)(O)O)C(=O)O | 1.7% (active)
COc1cc2nc(N3CCN(C(=O)c4ccco4)CC3)nc(N)c2cc1OC | 5.9% (active)
[Li+] | 6.5% (active)
O=C(CCc1ccc(O)cc1)c1c(O)cc(O)cc1O | 35.5% (active)
CC[C@H](C)C(=O)O[C@H]1CCC=C2C=C[C@H](C)[C@H](CC[C@@H]3C[C@@H](O)CC(=O)O3)[C@H]21 | 8.8% (active)
CNC(=O)[C@H]1O[C@@H](n2cnc3c(NCc4ccc(N)cc4)ncnc32)C(O)[C@H]1O (some centres not stated) | 32.2% (active)
CN(C)C(N)=NCCC[C@H](N)C(=O)O | -1.4% (inactive)
CCN(CC)CCOCCOC(=O)C1(c2ccccc2)CCCC1 | -2.7% (inactive)
O=C(O)c1cc(=O)c2c(Cl)cc(Cl)cc2[nH]1 | 23.5% (active)
COC(=O)C1=C(C)NC(C)=C(C(=O)OC)C1c1ccccc1[N+](=O)[O-] | 54.9% (active)

Compound | inhibition
NS(=O)(=O)c1cc2c(cc1Cl)NC=NS2(=O)=O | 4.3% (active)
[N-]=[N+]=Nc1ccc(C(=O)CSC[C@H](NC(=O)CC[C@H](N)C(=O)O)C(=O)NCC(=O)O)cc1 | 19.5% (active)
Nc1ncnc2c1nc(Sc1ccc(Cl)cc1)n2C1OC2COP(=O)(O)O[C@@H]2[C@@H]1O (some centres not stated) | 7.4% (active)
CCOC(=O)N1CCN(/[N+]([O-])=N/Oc2ccc([N+](=O)[O-])cc2[N+](=O)[O-])CC1 | 73.3% (active)
C#CCCN | 25.9% (active)
CC(=O)Oc1ccccc1C(=O)O | 12.4% (active)
CC[C@H]1CN2CCc3cc(OC)c(OC)cc3[C@@H]2C[C@@H]1C[C@H]1NCCc2cc(OC)c(OC)cc21 | 13% (active)
COc1ccc2[nH]cc(CCNC(C)=O)c2c1 | 15.6% (active)
COC(=O)[C@H](NC(=O)c1cc(-c2ccccc2)nc2ccccc12)c1ccccc1 | 4.2% (active)
COC(=O)[C@@H]1[C@H]2C[C@H]3c4[nH]c5ccccc5c4CCN3C[C@@H]2CC[C@@H]1O | -38.2% (inactive)
C(=C\c1ccccc1)/CN1CCN(C(c2ccccc2)c2ccccc2)CC1 | -9.7% (inactive)
CN(C)CCC=C1c2ccccc2C=Cc2ccccc21 | -6.8% (inactive)
NC12CC3CC(CC(C3)C1)C2 | 33.3% (active)
CCCC1O[C@@H]2C[C@H]3[C@@H]4CCC5=CC(=O)C=C[C@]5(C)[C@H]4[C@@H](O)C[C@]3(C)[C@]2(C(=O)CO)O1 (some centres not stated) | 4.1% (active)
CC(C)C[C@H]1C(=O)N2CCC[C@H]2[C@]2(O)O[C@](NC(=O)[C@@H]3C=C4c5cccc6[nH]c(Br)c(c56)C[C@H]4N(C)C3)(C(C)C)C(=O)N12 | 33.5% (active)
CN(C)CCN(Cc1cccs1)c1ccccn1 | 4.7% (active)
Cc1cccc(C)c1NC(=O)C(C)N (configuration not stated) | 17.2% (active)
C=C/C(C)=C/[C@@]1(C)SC(=O)C(C)=C1O | 13.4% (active)
CN/C(=C\[N+](=O)[O-])NCCSCc1ccc(CN(C)C)o1 | 14.5% (active)
CN1CCC(=C2c3ccccc3CC(=O)c3sccc32)CC1 | 6.3% (active)
CC(N)(C(=O)O)c1ccc(C(=O)O)cc1 (configuration not stated) | 10.5% (active)
CN(C)C(=O)C(CCN1CCC(O)(c2ccc(Cl)cc2)CC1)(c1ccccc1)c1ccccc1 | -0.4% (inactive)
Cn1ccc2cc3c(cc21)CCN3C(=O)Nc1cccnc1 | -4.6% (inactive)
OC(CN1CCC(Cc2ccc(F)cc2)CC1)c1ccc(Cl)cc1 (configuration not stated) | 1.3% (active)
CCN(CC)CCCC(C)Nc1ccnc2cc(Cl)ccc12 (configuration not stated) | 4.6% (active)
Nc1ncn([C@@H]2O[C@H](CO)[C@H](O)C2O)c(=O)n1 (some centres not stated) | 21.3% (active)

Compound | inhibition
CC1=C(C(=O)O)N2C(=O)[C@@H](NC(=O)C(N)C3=CCC=CC3)[C@H]2SC1 (some centres not stated) | 20.2% (active)
CCCCCCCCc1ccc(-c2ccc(C(=O)O)cc2)cc1 | 14.5% (active)
CC(CN(C)C)CN1c2ccccc2CCc2ccccc21 (configuration not stated) | 29.4% (active)
CC(=O)Oc1cc(C(C)C)c(OCCN(C)C)cc1C | 0.5% (active)
COc1ccc(CCn2nnnc2C2(c3ccc(C)cc3)CC2)cc1 | 14.5% (active)
NC(N)=NCCC[C@H](N)C(=O)O | -5.3% (inactive)
Oc1ccccc1O | 62.9% (active)
Cc1ccc(=O)n(-c2ccccc2)c1 | 2.4% (active)
Cn1c(=O)c2[nH]cnc2n(C)c1=O | 20.2% (active)
CC(C)(C)c1ccc(/C=C/C(=O)Nc2ccc3c(c2)OCCO3)cc1 | 17.7% (active)
C[C@H](Cc1ccccc1)Nc1ncnc2c1ncn2[C@@H]1O[C@H](CO)[C@H](O)C1O (some centres not stated) | -5.3% (inactive)
Oc1cc2c(c(Cl)c1O)CCNCC2c1ccccc1 (configuration not stated) | 93.6% (active)
CCCCCCCCCC[Si](C)(C)CCC(=O)NC(Cc1ccc(C)cc1)c1ccccc1 (configuration not stated) | 19.6% (active)
Cc1[nH]c(=O)c(C#N)cc1-c1ccncc1 | 15.5% (active)
CC(C)(C(=O)O)c1ccc(C(O)CCCN2CCC(C(O)(c3ccccc3)c3ccccc3)CC2)cc1 (configuration not stated) | -4.1% (inactive)
CCOC(=O)Nc1ccc(NCc2ccc(F)cc2)nc1N | 40% (active)
Clc1ccc(C(c2ccccc2Cl)C(Cl)Cl)cc1 (configuration not stated) | 69.1% (active)
C[C@]12C=CC(=O)C=C1CC[C@H]1[C@@H]3C[C@@H](O)[C@](O)(C(=O)CO)[C@@]3(C)C[C@H](O)[C@@]12F | 26.2% (active)
NC(=O)c1cnccn1 | 6.1% (active)
CN1C2CCC1CC(OC(=O)c1c[nH]c3ccccc13)C2 (configuration not stated) | 8.4% (active)
O=C1/C(=C/c2ccsc2)CC/C1=C\c1cccs1 | 17.5% (active)
CCCN1C[C@H](CSC)C[C@@H]2c3cccc4[nH]cc(c34)C[C@H]21 | 31% (active)
C=CCNc1ncnc2ccc(Br)cc12 | 12.6% (active)
CN1CCN(C2Cc3ccccc3Sc3ccc(Cl)cc32)CC1 (configuration not stated) | 1.9% (active)
COCCOC(=O)C1=C(C)NC(C)=C(C(=O)OC/C=C/c2ccccc2)C1c1cccc([N+](=O)[O-])c1 (configuration not stated) | 32.1% (active)
CNCCCC12CCC(c3ccccc31)c1ccccc12 | 1.9% (active)

Compound | inhibition
COC(=O)C1=C(C)NC(C)=C([N+](=O)[O-])C1c1ccccc1C(F)(F)F (configuration not stated) | 59.9% (active)
COc1ccccc1OCC(O)CN1CCN(CC(=O)Nc2c(C)cccc2C)CC1 (configuration not stated) | 2.7% (active)
O=C(/C=C/c1ccc(O)c(O)c1)OCCc1ccccc1 | 98.9% (active)
CN1CCN2c3ccccc3Cc3ccccc3C2C1 (configuration not stated) | 9.7% (active)
O=c1n(CCCN2CCN(c3cccc(Cl)c3)CC2)nc2ccccn12 | 45.2% (active)
O=C1CCc2cc(OCCCCc3nnnn3C3CCCCC3)ccc2N1 | 11.5% (active)
O=c1[nH]cc(F)c(=O)[nH]1 | 13.9% (active)
N[C@@H](CS(=O)O)C(=O)O | 16% (active)
C[C@@]1(C2CCCC2)Cc2cc(OCC(=O)O)c(Cl)c(Cl)c2C1=O | 18.3% (active)
CC(C)NC[C@H](O)COc1cccc2[nH]ccc12 | 12.2% (active)
Cc1nc(N=NC2=[C+]C3=C(C=C([N+](=O)[O-])[C+]=C3S(=O)(=O)[O-])C(S(=O)(=O)[O-])=[C+]2)c(COP(=O)([O-])O)c(C=O)c1O | 53.8% (active)
COc1ccc2c(c1)c(CC(=O)O)c(C)n2Cc1ccc(Cl)cc1 | 5.8% (active)
COc1cc(CC(=O)O)ccc1O | 4.4% (active)
CN1Cc2sccc2C(c2ccc(O)c(O)c2)C1 (configuration not stated) | 84.1% (active)
O=[N+]([O-])c1ccc(-c2nc(-c3ccc(F)cc3)c(-c3ccncc3)[nH]2)cc1 | 92.4% (active)
O=C(O)[C@@H]1C[C@@H](C(=O)O)N1 | 4.5% (active)
Fc1ccc(C(c2ccc(F)cc2)N2CCN(C/C=C/c3ccccc3)CC2)cc1 | 5.6% (active)
CN(C)[C@@H]1C(=O)C(C(N)=O)=C(O)[C@@]2(O)C(=O)C3=C(O)c4c(O)ccc(Cl)c4[C@@H](O)[C@H]3C[C@@H]12 | 49.5% (active)
CC(=O)[C@@]1(O)CC[C@H]2[C@@H]3CCC4=CC(=O)CC[C@]4(C)[C@H]3CC[C@@]21C | 0.7% (active)
CC(=O)[C@]1(O)Cc2c(O)c3c(c(O)c2[C@@H](O[C@H]2C[C@H](N)[C@H](O)[C@H](C)O2)C1)C(=O)c1ccccc1C3=O | 50.8% (active)
CCCCOc1cc(CC2CNC(=O)N2)ccc1OC (configuration not stated) | 2.2% (active)
Cn1cc(C2=C(c3ccc(Cl)cc3Cl)C(=O)NC2=O)c2ccccc21 | 25.7% (active)
Cc1cnc(NC(=O)C2=C(O)c3ccccc3S(=O)(=O)N2C)s1 | 44.2% (active)
CN1CCC2(CCN3CCc4c(oc5ccccc45)C3C2)N(C)C1=O (configuration not stated) | 4.5% (active)
